Structures are written as SMILES. Where “and” joins values, the source holds several entries; their conditions need not be identical. Equal entries are not always repeated. Calls of active or inactive are those of the source. Unless noted, the rule behind the calls is not given here.

Experimental findings from PubChem BioAssay are described below.

A short description of assay [1]: liver-stage malaria parasite growth inhibition, primary screen, cell-based, HepG2, luciferase luminescence, HepG2 viability (AID 624349; in the data active = parasite load remaining mostly below about 12%, no sharp cut-off; inactive = mostly above about 10%;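 note: 100% = mean of DMSO negative control wells on the same plate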). Particulars: P. berghei liver stage in HepG2, luciferase luminescence, concentration not given here; parasite load remaining: stronger effect = lower value; viability: measured here: HepG2 viability without parasites.
Assay [2] in a line: Cy5 fluorescence interference with SSB-bound oligo, artefact control for HCV NS3 helicase inhibitor project, biochemical, NIH Clinical Collection, E. coli SSB (AID 743268).
Assay [3] concerns Hepatitis C virus NS3 helicase. The experiment in a line: HCV NS3 helicase inhibitors, primary screen, biochemical, fluorescence polarization, NIH Clinical Collection (AID 743270). Particulars: NS3 helicase binding to Cy5-dT15 DNA, stronger effect = higher value, concentration not given here. (Polarisation of emitted light reports the rotation of a fluorescent probe.)
In assay [4] the target is Single-stranded DNA-binding protein (Escherichia coli (strain K12)) (UniProt P0AGE0). The assay is described as follows: E. coli SSB displacement from DNA, counter-screen for HCV NS3 helicase inhibitor project, biochemical, fluorescence polarization, NIH Clinical Collection (AID 743271; in the data active = inhibition above about 28%). Particulars: stronger effect = higher value, concentration not given here.
Assay [5] is described as follows: fluorescence interference in NS3h assay format, artefact control for HCV NS3 helicase inhibitor project, biochemical, NIH Clinical Collection (AID 743272).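 Note: HCV NS3 helicase with a Cy5 labelled single stranded DNA probe.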 As to conditions: fluorescence interference counterscreen, stronger effect = lower value. On the technique in general: Counterscreens check selectivity or assay interference.
The test system of assay [6] is Neuropilin-2 / VEGF-C interaction (human). The experiment in a line: inhibitors of NRP2–VEGF-C binding, biochemical, microplate binding format, z-score (AID 743281). Particulars: microplate NRP2/VEGF-C binding assay; stronger effect = lower value.
The nature of assay [7]: modulation of C. elegans fzo-1 (AID 1259413).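 Note: fzo-1 mutant C. elegans worms in liquid wells.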 Particulars: C. elegans fzo-1 modulator screen, mean read-out; stronger effect = higher value.
Assay [8] is described as follows: differential killing of epithelial or mesenchymal cells, primary screen, imaging, PC-3E GFP, TEM4-18 mCherry, co-culture (AID 1345086;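 active = compounds killing one labelled cell type while sparing the other, by normalised counts and ratio limits, not self-fluorescent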;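 for all read-outs here: cells exposed to compound for 72 h before imaging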;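 for red/green cell ratio (normalised): normalised mesenchymal count divided by normalised epithelial count so high means epithelial killing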). As to conditions: imaging cell counts, at 1 µM; for red/green cell ratio (normalised): actives lie on both sides, counts scaled to control wells, 1 = unselective.
A short description of assay [9]: sensitizers of A549 cells to miR-34 induction, primary screen, imaging, A549 dox-inducible miR-34, nuclei and caspase counts (AID 1347080;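 active = compounds whose cell count with miR-34 switched on is under 0.7 times the count with it off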). As to conditions: A549 miR-34 inducible, Hoechst nuclei count, 48 h.
A short description of assay [10]: viability rescue of complex I mutant cybrids, primary screen, cell-based, galactose medium, ATP luminescence (AID 1645843;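 active = z-score of at least 1.8 in each of two replicates, scored against plate mean and spread of sample wells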;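 note: positive z means more ATP and so rescue of galactose-driven cybrid death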). As to conditions: complex I mutant cybrid cells, 72 h, stronger effect = higher value.
[11] abbreviates: measured here: epithelial PC-3E GFP cell survival.
Where [12] appears, read: measured here: mesenchymal TEM4-18 mCherry cell survival.

By viability is commonly meant the share of living cells, or the viability signal relative to a control. In general, inhibition refers to the drop in the measured response relative to a control, in per cent. As for `COc1cccc2c1C(=O)c1c(O)c3c(c(O)c1C2=O)C[C@@](O)(C(=O)CO)C[C@@H]3O[C@H]1C[C@H](N)[C@@H](O)[C@H](C)O1`, in [1], the parasite load remaining was -0.12% (inactive). The compound further displayed a viability in [1] of 25.2%. In addition, the fluorescence ratio in assay [2] is 0.11 (active); in assay [5], 0.41 (active). Moreover, the inhibition in assay [3] is 4.36% (inactive); in assay [4], 17.6% (inactive). Moreover, the z-score in assay [6] was -0.603 (inactive). Moreover, the mean signal in assay [7] was 274 (inactive). The red/green cell ratio (normalised) in assay [8] is 2.46 (active). For the same compound, the normalised cell number in [8] (setting [11]) was found to be 0.19; in [8] (setting [12]), 0.46.

In the case of `CCCC1O[C@@H]2C[C@H]3[C@@H]4CCC5=CC(=O)C=CC5(C)[C@H]4[C@@H](O)CC3(C)C2(C(=O)CO)O1` (stereo partly specified), in assay [7], the mean signal is 259 (inactive).

`C[C@H](CCC(=O)O)[C@H]1CC[C@H]2[C@@H]3[C@@H](O)C[C@@H]4C[C@H](O)CCC4(C)[C@H]3CCC12C` (stereo partly specified): in assay [7], the mean signal was 253 (inactive).

As to `CN1CCN2c3ncccc3Cc3ccccc3C2C1` (stereo unspecified), in [1], the parasite load remaining is 85% (inactive). This compound gave a viability in assay [1] of 76.9%. For the same compound, the fluorescence ratio is 0.98 (inactive) in assay [2] and 0.93 (inactive) in [5]. In addition, the results for the inhibition in assay [3] and in [4] were -1.97% (inactive) and -2.76% (inactive), respectively. In addition, the z-score in assay [6] is -0.469 (inactive); in assay [10] it was 0.645 (inactive) and -0.265 (inactive). Further, the mean signal in assay [7] was 257 (inactive). The fold change was 0.923 (inactive) and 0.892 (inactive) and 0.933 (inactive) in [9] (stronger effect = lower value, cell number ratio, induced over uninduced); 1.2 and 4.96 and 1.4 in assay [9] (measured here: relative caspase fold change +Dox/-Dox). The cell count is 9270 and 8700 and 7820 in [9] (measured here: total cells with miR-34 induction, stronger effect = lower value); 10000 and 9750 and 8380 in [9] (measured here: total cells without miR-34 induction).

With `CN(C)c1ccc(O)c2c1C[C@H]1C[C@H]3[C@H](N(C)C)C(=O)C(C(N)=O)=C(O)C3(O)C(=O)C1=C2O` (stereo partly specified), the mean signal in assay [7] is 263 (inactive).

As to `C#C[C@]1(OC(C)=O)CC[C@H]2[C@@H]3CCC4=CC(=O)CC[C@@H]4[C@H]3CCC21C` (stereo partly specified), the mean signal in assay [7] is 228 (inactive).

As for `CC(=O)OCC(=O)[C@@]1(O)CC[C@H]2[C@@H]3CCC4=CC(=O)C=CC4(C)[C@H]3[C@@H](O)CC21C` (stereo partly specified), the mean signal in assay [7] is 224 (inactive).

Regarding `CC#C[C@]1(O)CCC2C3CCC4=CC(=O)CCC4=C3[C@@H](c3ccc(N(C)C)cc3)C[C@@]21C` (stereo partly specified), the red/green cell ratio (normalised) in assay [8] was 1 (inactive). The normalised cell number in assay [8] (setting [11]) and in assay [8] (setting [12]) was 1.09 each time.

As for `COC(=O)[C@@H](C)Oc1ccc(O)cc1`, in [8], the red/green cell ratio (normalised) was 1.27 (inactive). For the same compound, the normalised cell number in assay [8] (setting [11]) is 0.93; in assay [8] (setting [12]), 1.18.

Turning to `O=S(=O)([O-])OC[C@H]1O[C@@](COS(=O)(=O)[O-])(O[C@H]2O[C@H](COS(=O)(=O)[O-])[C@@H](OS(=O)(=O)[O-])[C@H](OS(=O)(=O)[O-])[C@H]2OS(=O)(=O)[O-])[C@@H](OS(=O)(=O)[O-])[C@@H]1OS(=O)(=O)[O-].[Al+3].[Na+].[Na+].[O-2].[O-2].[OH-]`, in assay [8], the red/green cell ratio (normalised) is 0.81 (inactive). Moreover, the normalised cell number in assay [8] (setting [11]) turned out to be 1.15; in [8] (setting [12]), 0.93.

Turning to `CC1(C)S[C@@H]2[C@H](NC(=O)C(NC(=O)N3CCNC3=O)c3ccccc3)C(=O)N2C1C(=O)O` (stereo partly specified), the red/green cell ratio (normalised) in [8] is 0.99 (inactive). Besides, the normalised cell number turned out to be 1.15 in [8] (setting [11]) and 1.14 in assay [8] (setting [12]).

For `CC(=O)O[C@H]1CC[C@]2(C)C3CC[C@@]4(C)C(CC5O[C@@]6(CCC(C)CO6)[C@@H](C)C54)C3CC[C@@H]2C1` (stereo partly specified), the red/green cell ratio (normalised) in assay [8] was 1.09 (inactive). For the same compound, the normalised cell number in assay [8] (setting [11]) came to 0.87; in assay [8] (setting [12]), 0.95.

Regarding `CO[C@@H]1CC(=O)c2cccc3c2C12Oc1ccc(O)c4c1[C@](O3)(O2)C1O[C@@H]1[C@@H]4O` (stereo partly specified), the red/green cell ratio (normalised) in assay [8] was 0.98 (inactive). Besides, the normalised cell number worked out at 1 in [8] (setting [11]) and 0.98 in [8] (setting [12]).

With `C=C1OC(=O)c2c(OC)cc(OC)c(C)c2C1C` (stereo unspecified), in assay [8], the red/green cell ratio (normalised) was 1 (inactive). Moreover, the normalised cell number in assay [8] (setting [11]) and in [8] (setting [12]) was 0.98 in each case.

For `OC[C@H]1O[C@@](CO)(O[C@@H]2O[C@H](CO)[C@@H](O)[C@H](O)[C@H]2O)[C@@H](O[C@@H]2O[C@H](CO)[C@@H](O)[C@H](O)[C@H]2O)[C@@H]1O`, the red/green cell ratio (normalised) in assay [8] was 0.9 (inactive). Moreover, the normalised cell number in [8] (setting [11]) was determined as 1.13; in [8] (setting [12]) it was 1.01.

For `COC(=O)C12C(C(C)=O)OC(CC(O)C1O)C2C` (stereo unspecified), the red/green cell ratio (normalised) in [8] was 0.97 (inactive). Besides, the normalised cell number was found to be 1.04 in assay [8] (setting [11]) and 1.01 in assay [8] (setting [12]).

`C#C[C@]1(O)CCC2C3CCC4=CC(=O)CC[C@@H]4C3CCC21CC` (stereo partly specified): the red/green cell ratio (normalised) in [8] was 1.14 (inactive). In addition, the normalised cell number was found to be 1.07 in assay [8] (setting [11]) and 1.21 in assay [8] (setting [12]).

On to `CC(C)CCCC(C)C1CCC2C3CC[C@H]4CC(=O)CC[C@]4(C)C3CC[C@]12C` (stereo partly specified), for which, in assay [8], the red/green cell ratio (normalised) was 0.94 (inactive). The normalised cell number is 1.04 in assay [8] (setting [11]) and 0.97 in assay [8] (setting [12]).

For the compound `CC1=C(/C=C/C(C)=C/C=C/C(C)=C/C=C/C=C(C)/C=C/C=C(C)/C=C/C2=C(C)C(=O)C(O)CC2(C)C)C(C)(C)CC(O)C1=O` (stereo unspecified), the red/green cell ratio (normalised) in assay [8] was 1.11 (inactive). The normalised cell number worked out at 0.97 in assay [8] (setting [11]) and 1.08 in [8] (setting [12]).

On to `CC(C)(C)Oc1c(F)c(F)nc(F)c1Cl`, for which the red/green cell ratio (normalised) in assay [8] is 0.97 (inactive). In addition, the normalised cell number in assay [8] (setting [11]) stood at 0.78; in [8] (setting [12]), 0.76.

On to `COC(=O)C1O[C@H](OCc2ccc(OC)cc2)[C@@H](OC(=O)c2ccccc2)[C@@H](OC(=O)c2ccccc2)C1O` (stereo partly specified), for which the red/green cell ratio (normalised) in assay [8] was 0.84 (inactive). The normalised cell number in assay [8] (setting [11]) worked out at 1.32; in [8] (setting [12]), 1.11.
